Source: PubChem (National Center for Advancing Translational Sciences (NCATS))
BAZ2B inh = BAZ2B (human) inhibition; Q9UIF8; AlphaScreen BAZ2B-H3K14Ac peptide displacement; Potency, µM (highest dose often 114 µM), inactives show at the highest dose activity change, negative = inhibition, actives largely listed as inhibitors; 360,000 tested, 4.4% active; AID 504333; also: % is scaled to controls: 0 for no effect and ±100 for the full control effect; nearly all actives have a fitted effect of over 60% in size
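AlphaScreen displacement: compounds (up to 110uM) incubated 30 min at room temperature with a preformed 50 nM BAZ2B/50 nM biotinylated H3K14Ac peptide complex in PBS pH 7.4 with Tween-20. Donor and acceptor beads at 10 ug/mL final added, 20 min light-protected before reading.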
JMJD2A Tudor inh = blocks the human JMJD2A Tudor domain; Potency, µM (series often up to 114 µM), for inactives: at the top dose activity change, negative = inhibition, actives largely listed as inhibitors; AlphaScreen JMJD2A-Tudor / H3K4me3 peptide binding; O75164; 390,000 tested, 4.4% active; also: % is scaled to controls: 0 for no effect and ±100 for the full control effect; nearly all actives have a fitted effect of over 50% in size
PLK1 PBD block = PLK1 (human) polo-box domain binding inhibition. AID 720504. P53350. Potency, µM, for inactives: max response, negative = inhibition, usual class: inhibitors. Plk1 PBD binding of FITC phosphopeptide, fluorescence polarization. 360,000 tested, 2.8% active; also: series mostly up to about 57 µM; % is scaled to controls: 0 for no effect and ±100 for the full control effect; nearly all actives have a fitted effect of over 65% in size
G9a block = blocks human histone lysine methyltransferase G9a; Q96KQ7; G9a H3K9 monomethylation, AlphaScreen, 2 h; Potency, µM (series often up to 102 µM), without a hit: at the top dose activity, negative = inhibition, hits mostly inhibitors; 350,000 tested, 8.8% active; also: % is scaled to controls: 0 for no effect and ±100 for the full control effect; nearly all actives have a fitted effect of over 75% in size
Target sequence (Q96KQ7 913-1193 limits assumed): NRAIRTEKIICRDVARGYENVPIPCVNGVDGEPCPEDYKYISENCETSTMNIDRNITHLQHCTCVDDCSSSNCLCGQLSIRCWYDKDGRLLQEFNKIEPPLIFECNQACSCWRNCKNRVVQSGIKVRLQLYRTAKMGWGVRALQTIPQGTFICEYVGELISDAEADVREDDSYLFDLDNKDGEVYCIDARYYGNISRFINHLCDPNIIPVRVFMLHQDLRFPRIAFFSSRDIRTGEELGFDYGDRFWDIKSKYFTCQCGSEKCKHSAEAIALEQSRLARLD
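Step 1: enzyme (final 20 nM) with compound, 15 min RT. Step 2: substrate peptide 500 nM and SAM 20 uM, 2 h RT. Step 3: anti-H3K9me1 antibody and AlphaScreen beads, 10 min, then plate read.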
HP1b binding inh = inhibitors of HP1-beta chromodomain binding to methylated histone tails; P83916; AlphaScreen HP1-beta / biotin-H3K9me3 peptide binding; Potency, µM (series often up to 114 µM), for inactives: at the highest dose activity change, negative = inhibition, hits mostly inhibitors; 390,000 tested, 0.56% active; AID 540317; also: nearly all actives have a fitted effect of over 70% in size
Target sequence (P83916 whole entry, looked up): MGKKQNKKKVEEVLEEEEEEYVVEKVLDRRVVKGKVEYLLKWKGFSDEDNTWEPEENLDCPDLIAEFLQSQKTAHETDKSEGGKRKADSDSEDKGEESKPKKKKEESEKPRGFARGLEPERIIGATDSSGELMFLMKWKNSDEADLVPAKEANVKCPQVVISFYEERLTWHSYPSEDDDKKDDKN
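HP1-beta protein (50 nM final) preincubated 30 min at room temperature with biotinylated H3(1-18)K9me3 peptide (50 nM) in PBS pH 7.4, 0.01% Tween-20, then compound added for 30 min. AlphaScreen streptavidin donor/nickel chelate acceptor beads (10 ug/mL final), 30 min dark, luminescence read.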
12-LOX inh = blocks human arachidonate 12S-lipoxygenase. P18054. purified 12hLO, xylenol orange hydroperoxide absorbance. Potency, µM (top dose mostly 108 µM), for the others: at the highest dose activity change, negative = inhibition, actives largely listed as inhibitors. 580,000 tested, 1.1% active. AID 1671190; also: % is scaled to controls: 0 for no effect and ±100 for the full control effect
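Hydroperoxide product was detected by ferrous iron/xylenol orange as the 573 to 405 nm absorbance ratio. Arachidonic acid at 40 uM (final) was turned over for 30 min at room temperature by 150 nM human 12hLO, pH 7.0 Hepes buffer, after 15 min compound preincubation.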
* marks the source's active call; other numbers are inactive results; u = inconclusive; x = not tested or not shown; [ ] = remark or other dose. This is a sample that favours compounds with a hit; in the whole collection about 9% have one here. Calls follow the shape of the dose curve; as a rule, active = well fitted curve in the direction sought with a large enough effect; inconclusive = small, poorly fitted or top-dose-only effect, or another doubt; inactive = no such curve, though single readings can be large; an effect the other way counts as inactive or inconclusive. Potency is read from the fitted curve at half-maximal effect.

SMILES	BAZ2B inh	JMJD2A Tudor inh	PLK1 PBD block	G9a block	HP1b binding inh	12-LOX inh
CCOC(=O)c1ccc(S(=O)(=O)NCCN2CCOCC2)cc1	x	-22%	-10%	u	31%	1%
Cc1c(C)n(Cc2ccccc2)c2ccc(C(=O)NCc3ccco3)cc12	-37%	u	x	u	3%	-16%
CCNC(=S)Nc1sc2c(c1C#N)CCC(C)C2 (stereo unspecified)	-7%	-12%	-2%	u	8%	u
CC(C)C[C@@H](CNCC(=O)[C@H](C)NC(=O)c1[nH]cnc1C(=O)N[C@H](CN)CC(C)C)NC(=O)c1nc[nH]c1C(=O)N[C@@H](C)C(=O)O	x	56µM*	u	x	33%	37%
Cc1cc(O)c(C(c2cccc(Cl)c2)N2CCN(c3ccccc3)CC2)c(=O)n1Cc1ccco1 (stereo unspecified)	-21%	-35%	x	-50%[59 µM]	21%[57 µM]	-5%
COc1ccc(C(C)=O)cc1CS(=O)(=O)CC(=O)O	-18%	-2%	-19%	45µM*	22%	-4%
CCOC(=O)CNC(=O)CSc1ccc2nnc(-c3ccc(F)cc3)n2n1	1%	12%	u	32µM*	50%	u
NC(=O)c1ncn([C@H]2O[C@@H](CO)[C@@H](O)[C@@H]2O)n1	x	x	x	16%[21.5 µM]	x	x
O=C(CCc1c[nH]c2ccccc12)OCc1cccc([N+](=O)[O-])c1	u	u	-4%	40µM*	u	-2%
Fc1ccccc1-c1nc2c(s1)CCc1onc(-c3ccc(Br)cc3)c1-2	x	-6%	-13%	x	9%	-25%
N/C(=N\OC(=O)CCC1CCCC1)c1ccncc1	2%	-8%	-12%	24%	45%	-7%
Cn1cc(/C=C2\SC(=S)N(NC(=O)c3cccc(Cl)c3)C2=O)c2ccccc21	u	-15%[11.4 µM]	u	1%[12.7 µM]	48%	-9%
Cc1cc(C)nc(N2N=C(C(C)(C)C)CC2=O)n1	-38%	u	-4%	3.5µM*	32%	20%
NC(=O)[C@@H]1C[C@H](Oc2cccnc2)CN1C(=O)CCC1CCCC1	x	x	x	x	x	39%
CN(C)c1ccc(NC(=O)CSc2nc3ccccc3c(=O)n2C2CCCCC2)cc1	10µM*	7.9µM*	4%	7.9µM*	u	-16%
COCCC(=O)N1[C@@H]2CC[C@H]1CC(NC(=O)c1cnc(C)cn1)C2 (stereo partly specified)	x	x	x	x	x	1%
CCc1cccc(OCCCCNCCO)c1	56µM*	-24%[11.4 µM]	27µM*	10µM*	11%	u
O=C(NCc1ccco1)N1CCC(OC2CCN(Cc3ccccc3)CC2)CC1	x	x	x	x	x	-4%
CC1CC(OCC(O)C[N+]2(C)CCOCC2)CC(C)(C)C1 (stereo unspecified)	11%	-2%	-15%	40µM*	u	u
Cc1ccccc1NC(=S)N/N=C1\CC(C)(C)Oc2ccc(O)cc21	u	40µM*	-19%	35µM*	u	40µM*
CC(C)C[C@@H](CN)NC(=O)c1nc[nH]c1C(=O)N[C@@H](Cc1c[nH]c2ccccc12)C(=O)CNC[C@H](C)NC(=O)c1nc[nH]c1C(=O)N[C@@H](CC(=O)O)C(=O)O	x	56µM*	-28%	x	21%	16%
COC(=O)c1c(NC(C)=O)sc(C(=O)Nc2ccccc2F)c1C	-5%	u	24µM*	x	-14%	-26%
CC[C@@]1([C@@H]2O[C@@H]([C@H]3O[C@@](O)(CO)[C@H](C)C[C@H]3C)C[C@H]2C)CC[C@H]([C@]2(C)CC[C@]3(C[C@H](O)[C@@H](C)[C@@H]([C@@H](C)[C@@H](OC)[C@H](C)C(=O)O)O3)O2)O1	x	x	x	x	x	-1%[22.9 µM]
CCc1ccc(C(C)NC(=O)c2cccs2)cc1 (stereo unspecified)	x	-7%	3%	x	-3%	0%
COc1ccc(N2C(=O)C3C4C=CC(CC4)C3C2=O)c([N+](=O)[O-])c1 (stereo unspecified)	u	-31%	-9%	12%[2.33 µM]	2%	15%
SMILES	BAZ2B inh	JMJD2A Tudor inh	PLK1 PBD block	G9a block	HP1b binding inh	12-LOX inh
COc1ccc(N2CCN(C(=O)COCc3cc(-c4ccc5c(c4)OCO5)on3)CC2)cc1	u	-24%	-15%	14µM*	4%	-9%
CN(C)c1ccc(C=C2C(=O)OC(C)(C)OC2=O)cc1	-31%	-9%	u	u	25%	u
Cc1ccc(Cl)cc1NC(=O)CSc1ncnc2ccccc12	x	x	x	x	x	-7%
COc1ccc(C(=O)Nc2ccc(N(C)Cc3ccccc3)c(C(=O)O)c2)cc1	u	u	x	-7%[59 µM]	7%	u
COC(=O)Cc1c[nH]c2ccc(OCC(O)CNC(C)C)cc12 (stereo unspecified)	5%	-13%	-15%	u	13%	18%
COc1ccc(-c2cc(-c3n[nH]c(=S)n3-c3cccc4ccccc34)[nH]n2)cc1	u	u	-17%	35µM*	u	u
O=C(OCCN1CCOCC1)c1ccc(OCCN2CCOCC2)cc1	-37%	u	-4%	50µM*	16%	u
Cc1nn(-c2ccccc2)c(OC(=O)c2ccc(Cl)cc2)c1S(=O)(=O)c1ccccc1	-30%	-24%	x	u	20%	-33%
O=C(CSc1nnc(CNc2ccc(Cl)cc2)o1)Nc1nc2c(s1)CCCC2	0%	-23%	-11%	43%[59 µM]	37%	-6%
CN(C(=O)C1CCCCC1)C1(c2ccccc2Cl)CCCCC1=O (stereo unspecified)	x	x	x	x	x	-20%
O=C(Cc1ccccc1)NCC(=O)Nc1cc(Cl)ccc1Cl	3%	u	27µM*	9%	1%	0%
CCc1ccc(OCc2nnc(-c3ccccc3Br)o2)cc1	144%	83%	30µM*	u	84%	2%
C(=N\N1CCN(C2c3ccccc3-c3ccccc32)CC1)/c1ccccn1	20µM*	18µM*	-8%	48%[0.501 µM]	u	-5%
O=C(NNC(=S)Nc1ccccc1)c1cccc(Br)c1	8%	-19%	u	50µM*	3%	14%
COc1ccc(/C=N/N(Cc2ccccc2)c2ccccc2)cc1O	28µM*	10µM*	17µM*	28µM*	40µM*	u
CCc1ccc(C2=NN(CCC(=O)NC3CC3)C(=O)CC2)cc1	-2%	x	x	-12%	x	x
COc1ccc(C)cc1-n1nnnc1SCC(=O)NCCc1ccccc1	x	x	x	x	x	9%
Cc1[nH]c(-c2ccc(F)cc2)cc1C(=O)N1CCN(c2ccc(Cl)cc2)CC1	u	u	3%	u	-28%	-10%
CC(C)CCNC(=O)c1cc(-c2ccco2)nc2ccccc12	-6%	-10%	-10%	31%[12.7 µM]	15%	u
COc1cccc(Cn2nnc(C(=O)Nc3cc(C)ccc3C)c2N)c1	-4%	-17%	x	11%[59 µM]	46%	-15%
CN(C)c1ccc(NC(=O)c2cn(-c3ccccc3)nc2-c2cccs2)cc1	35µM*	14µM*	-2%	10µM*	u	u
